Drawing on PubChem BioAssay AID624330 (Southern Research Specialized Biocontainment Screening …, 2012), this text covers inhibition for 29 compounds.

The whole screen tested about 340,000 compounds, of which about 2,100 (0.62%) were called active. Only a sample is shown. Entries with a potency or affinity are not part of this list. A number with no mark means an inactive call.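 How the source made its calls: active means first-screen hits whose inhibition reached a set limit at any dose in the follow-up dose series; inconclusive means inhibition above the set first-screen limit but never retested; inactive means the rest.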

For orientation: inhibition means the change of the read-out against control, counted positive when it falls.

The target in the assay is Rac GTPase-activating protein 1 (Homo sapiens) (UniProt Q9H0H5). The experiment in a line: blockers of MgcRacGAP-driven Rac1 GTP hydrolysis – biochemical, ADP Hunter fluorescence, primary and confirmatory, confirmation (AID 624330).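 Further: fluorescence reports GDP produced by GAP-driven GTP hydrolysis.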 Conditions: MgcRacGAP-stimulated Rac1 GTP hydrolysis, at 30 µM, stronger effect = higher value, GST-tagged Rac1 F28L mutant substrate.
Sequence of Rac GTPase-activating protein 1 (Homo sapiens) (Q9H0H5 whole entry, looked up): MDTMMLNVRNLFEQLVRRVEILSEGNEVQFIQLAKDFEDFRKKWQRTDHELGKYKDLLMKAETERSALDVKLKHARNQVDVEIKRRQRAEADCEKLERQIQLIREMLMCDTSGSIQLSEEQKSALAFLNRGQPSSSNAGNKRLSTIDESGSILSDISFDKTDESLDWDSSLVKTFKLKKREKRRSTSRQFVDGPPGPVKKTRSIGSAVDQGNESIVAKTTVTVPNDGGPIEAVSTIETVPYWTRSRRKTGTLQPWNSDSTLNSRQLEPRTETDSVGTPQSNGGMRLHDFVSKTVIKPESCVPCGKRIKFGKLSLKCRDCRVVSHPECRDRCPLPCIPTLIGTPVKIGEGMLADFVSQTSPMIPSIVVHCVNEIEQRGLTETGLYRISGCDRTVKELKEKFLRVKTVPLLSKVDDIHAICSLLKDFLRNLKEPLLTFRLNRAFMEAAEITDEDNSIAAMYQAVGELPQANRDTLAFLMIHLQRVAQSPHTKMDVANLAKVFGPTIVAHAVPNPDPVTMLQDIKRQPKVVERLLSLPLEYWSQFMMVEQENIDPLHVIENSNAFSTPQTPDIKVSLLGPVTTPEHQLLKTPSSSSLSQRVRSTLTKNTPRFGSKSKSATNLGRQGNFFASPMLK
Turning to `CC[C@]12c3[nH]c4cc(-c5ccco5)ccc4c3CCN1C(=O)[C@@H](CC(=O)NC/C=C(\C)CCC=C(C)C)C[C@@H]2C(=O)N1CCN(C(=O)C2CC2)CC1`, the inhibition is -1.48%.

With `O=C(O)C1CSC(c2ccncc2)N1` (centres undefined), the inhibition was 8.95%.

For the compound `O=C1CSC(c2ccco2)N1` (centres undefined), the inhibition was 0.85%.

Consider `CC1=NN(c2ccccc2)C(=O)/C1=C/N(C)C`, for which the inhibition is 8.12%.

Regarding `COc1ccc(/C=C2/C(=O)N(c3ccccc3)N=C2C)cc1Br`, the inhibition was 1.8%.

Consider `CCOc1cc(/C=C2\C(=O)N(CCC#N)N=C2C)ccc1OCC(N)=O`, for which the inhibition was 21.4%.

In the case of `COc1cc(C=C2C(=O)OC(C)(C)OC2=O)ccc1OCC(=O)Nc1ccccc1`, the inhibition was 4.19%.

For the compound `COc1ccc(/C=C2/C(=O)N(c3ccccc3)N=C2C)cc1OC`, the inhibition was 17.9%.

Consider `C#CCOc1ccc(/C=C2/C(=O)N(c3cccc(C(=O)O)c3)N=C2C)cc1OC`, for which the inhibition is 31.7%.

On to `CC1=NN(c2ccccc2)C(=O)/C1=C/C=C/c1ccccc1`, for which the inhibition is 6.5%.

Take `COc1ccccc1/C=C1/C(=O)N(c2ccc([N+](=O)[O-])cc2)N=C1C`: the inhibition is 4.92%.

Regarding `O=C(C1CCN(c2nnc(N3CCCC3=O)s2)CC1)N1CCN(c2cccc(C(F)(F)F)c2)CC1`, the inhibition is 7.18%.

With `COC(=O)c1cccc2c(C(=O)O)cc(-c3ccccc3)nc12`, the inhibition is 3.38%.

`c1ccc2c(c1)ccc1nnc(SCc3ccc4c(c3)OCCO4)n12`: the inhibition is 3.92%.

Consider `CC(=O)OC1CC2(C)C(CCC2(O)C(C)=O)C2CCC3C(Cl)C(=O)CCC3(C)C12` (centres undefined), for which the inhibition is 2.5%.

Consider `COCC(=O)N1C[C@H]2CON(C)[C@H]2C[C@H]1c1cccc(-c2ccccc2OC)c1`, for which the inhibition is 15.1%.

Turning to `CCOP(=O)(OCC)c1ccc2c(c1)C(=O)c1ccccc1CC2`, the inhibition is 9.38%.

`CCOc1ncccc1C(=O)OCc1c(F)cccc1Cl`: the inhibition is -3.89%.

As to `CC(C)(C)C(=O)Nc1c2c(nn1-c1ccc(F)cc1)CSC2`, the inhibition is 11%.

Turning to `CCCc1ccc2oc(C(=O)NCCN3CCCC(C(N)=O)C3)c(C)c2c1` (centres undefined), the inhibition was -11.6%.

Regarding `COc1ccc2ccccc2c1CNCCCN1CCOCC1`, the inhibition was 5.19%.

Take `CSc1ccc(/C=N/N2CCN(C)CC2)cc1`: the inhibition is 11.3%.

Regarding `CN1CCN(/N=C/c2nc(-c3ccccc3Cl)n3ccccc23)CC1`, the inhibition was 21.2%.

As to `O=Cc1nc(-c2ccccc2Cl)n2ccccc12`, the inhibition was 3.46%.

For the compound `O=C(O)/C=C/c1nc(-c2ccccc2)n2ccccc12`, the inhibition was 16.7%.

As for `O=Cc1nc(-c2ccc(Cl)cc2)n2ccccc12`, the inhibition was -3.25%.

`CN1CCN(/N=C/c2ccc(-c3ccccc3)cc2)CC1`: the inhibition is 13.1%.

For the compound `CN1CCN(/N=C/c2nc(-c3cccc([N+](=O)[O-])c3)n3ccccc23)CC1`, the inhibition is 12.2%.

On to `CC(C)(C)c1ccc(-c2nc(C=O)c3ccccn23)cc1`, for which the inhibition is -4.54%.
